Results published in publication PMC11006913.
Substitutions are numbered along the chain they refer to.

How the values were obtained:
Experiment in all cases: PBM; 200 nM protein, PBS
Settings in all cases: dsDNA, one strand shown
HESX1 [1] = target: HESX1 (Homo sapiens, UniProt Q9UBX0 95-180, R165K)
HOXA4 [2] = target: HOXA4 (Homo sapiens, UniProt Q00056 201-287, W262R)
HOXB6 [3] = target: HOXB6 (Homo sapiens, UniProt P17509 132-218, K202E)
HESX1 [4] = target: HESX1 (Homo sapiens, UniProt Q9UBX0 95-180)
HOXA4 [5] = target: HOXA4 (Homo sapiens, UniProt Q00056 201-287, R217L)
HOXD13 [6] = target: HOXD13 (Homo sapiens, UniProt P35453 263-343, T313R)
HOXD13 [7] = target: HOXD13 (Homo sapiens, UniProt P35453 263-343)
HOXA4 [8] = target: HOXA4 (Homo sapiens, UniProt Q00056 201-287)
HESX1 [9] = target: HESX1 (Homo sapiens, UniProt Q9UBX0 95-180, R109Q)
HESX1 [10] = target: HESX1 (Homo sapiens, UniProt Q9UBX0 95-180, P111T)
HOXD13 [11] = target: HOXD13 (Homo sapiens, UniProt P35453 263-343, T313A)
HESX1 [12] = target: HESX1 (Homo sapiens, UniProt Q9UBX0 95-180, F115L)
HOXA4 [13] = target: HOXA4 (Homo sapiens, UniProt Q00056 201-287, W262F)
HOXB6 [14] = target: HOXB6 (Homo sapiens, UniProt P17509 132-218)
HOXB9 = HOXB9 (Homo sapiens, UniProt P17482 171-250, T197M)
PRRX1 [15] = target: PRRX1 (Homo sapiens, UniProt P54821 80-166, F113S)
MSX2 [16] = target: MSX2 (Homo sapiens, UniProt P35548 130-214, R199I)
PAX4 [17] = target: T1, PAX4 (Homo sapiens, UniProt O43316 9-242, F177V)
T1 sequence: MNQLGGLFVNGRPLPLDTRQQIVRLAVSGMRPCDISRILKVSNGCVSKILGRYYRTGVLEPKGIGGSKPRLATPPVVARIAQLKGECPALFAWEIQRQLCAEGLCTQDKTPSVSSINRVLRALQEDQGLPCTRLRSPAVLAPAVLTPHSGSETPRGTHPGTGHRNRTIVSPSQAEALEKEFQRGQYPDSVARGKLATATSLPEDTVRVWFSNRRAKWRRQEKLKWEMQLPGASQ

MSX2 [18] = target: MSX2 (Homo sapiens, UniProt P35548 130-214)
PROP1 [19] = target: PROP1 (Homo sapiens, UniProt O75360 56-141, R99H)
ALX3 [20] = target: ALX3 (Homo sapiens, UniProt O95076 139-225, L168Q)
MSX2 [21] = target: MSX2 (Homo sapiens, UniProt P35548 130-214, F161Y)
ALX3 [22] = target: ALX3 (Homo sapiens, UniProt O95076 139-225, N203S)
PRRX1 [23] = target: PRRX1 (Homo sapiens, UniProt P54821 80-166)
HOXA7 [24] = target: HOXA7 (Homo sapiens, UniProt P31268 116-202)
ALX4 [25] = target: ALX4 (Homo sapiens, UniProt Q9H161 200-286)
ALX4 [26] = target: ALX4 (Homo sapiens, UniProt Q9H161 200-286, Q225E)
ALX1 [27] = target: ALX1 (Homo sapiens, UniProt Q15699 118-204, L144V)
ALX3 [28] = target: ALX3 (Homo sapiens, UniProt O95076 139-225, N203Q)
ALX1 [29] = target: ALX1 (Homo sapiens, UniProt Q15699 118-204, L144R)
ALX3 [30] = target: ALX3 (Homo sapiens, UniProt O95076 139-225)
PAX4 [31] = target: T2, PAX4 (Homo sapiens, UniProt O43316 9-242, F177Y)
T2 sequence: T1 sequence with V169Y

PROP1 [32] = target: PROP1 (Homo sapiens, UniProt O75360 56-141)
HOXC9 = HOXC9 (Homo sapiens, UniProt P31274 178-260, R222W)
ALX3 [33] = target: ALX3 (Homo sapiens, UniProt O95076 139-225, L168V)
PROP1 [34] = target: PROP1 (Homo sapiens, UniProt O75360 56-141, F88S)
VAX1 = VAX1 (Homo sapiens, UniProt Q5SQQ9 86-172, T142I)
PAX4 [35] = target: T3, PAX4 (Homo sapiens, UniProt O43316 9-242, R227W)
T3 sequence: T1 sequence with V169F, R219W

HOXA7 [36] = target: HOXA7 (Homo sapiens, UniProt P31268 116-202, W177C)
ALX1 [37] = target: ALX1 (Homo sapiens, UniProt Q15699 118-204)
HOXA2 [38] = target: HOXA2 (Homo sapiens, UniProt O43364 129-215, R185T)
HOXA2 [39] = target: HOXA2 (Homo sapiens, UniProt O43364 129-215, R185K)
HOXA2 [40] = target: HOXA2 (Homo sapiens, UniProt O43364 129-215, Y150S)
HOXA2 [41] = target: HOXA2 (Homo sapiens, UniProt O43364 129-215)
HOXA2 (Homo sapiens, UniProt O43364 129-215), sequence (O43364 129-215): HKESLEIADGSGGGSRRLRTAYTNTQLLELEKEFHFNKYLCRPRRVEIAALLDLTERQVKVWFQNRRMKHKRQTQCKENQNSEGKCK

HESX1 (Homo sapiens, UniProt Q9UBX0 95-180), sequence (Q9UBX0 95-180): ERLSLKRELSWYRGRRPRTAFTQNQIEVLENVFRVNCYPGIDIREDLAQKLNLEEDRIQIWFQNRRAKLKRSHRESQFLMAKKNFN
HOXA4 (Homo sapiens, UniProt Q00056 201-287, W262F), sequence (Q00056 201-287 W262F): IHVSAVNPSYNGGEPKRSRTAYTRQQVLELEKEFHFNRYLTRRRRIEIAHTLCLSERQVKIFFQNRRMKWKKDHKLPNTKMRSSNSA
HESX1 (Homo sapiens, UniProt Q9UBX0 95-180, R109Q), sequence (Q9UBX0 95-180 R109Q): as the sequence (Q9UBX0 95-180) above, with R15Q counted along it
HESX1 (Homo sapiens, UniProt Q9UBX0 95-180, R165K), sequence (Q9UBX0 95-180 R165K): as the sequence (Q9UBX0 95-180) above, with R71K counted along it
HESX1 (Homo sapiens, UniProt Q9UBX0 95-180, F115L), sequence (Q9UBX0 95-180 F115L): as the sequence (Q9UBX0 95-180) above, with F21L counted along it
HESX1 (Homo sapiens, UniProt Q9UBX0 95-180, P111T), sequence (Q9UBX0 95-180 P111T): as the sequence (Q9UBX0 95-180) above, with P17T counted along it
HOXB6 (Homo sapiens, UniProt P17509 132-218, K202E), sequence (P17509 132-218 K202E): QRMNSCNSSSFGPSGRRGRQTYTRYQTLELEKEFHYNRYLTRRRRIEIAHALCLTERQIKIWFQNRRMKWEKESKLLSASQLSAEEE
HOXA4 (Homo sapiens, UniProt Q00056 201-287, R217L), sequence (Q00056 201-287 R217L): as the sequence (Q00056 201-287 W262F) above, with R17L, F62W counted along it
HOXB6 (Homo sapiens, UniProt P17509 132-218), sequence (P17509 132-218): as the sequence (P17509 132-218 K202E) above, with E71K counted along it
PRRX1 (Homo sapiens, UniProt P54821 80-166), sequence (P54821 80-166): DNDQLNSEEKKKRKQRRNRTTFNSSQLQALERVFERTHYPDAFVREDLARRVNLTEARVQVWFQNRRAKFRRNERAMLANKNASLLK
MSX2 (Homo sapiens, UniProt P35548 130-214, F161Y), sequence (P35548 130-214 F161Y): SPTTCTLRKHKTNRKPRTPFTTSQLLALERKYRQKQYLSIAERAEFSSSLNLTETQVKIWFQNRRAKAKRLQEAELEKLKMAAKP
HOXA4 (Homo sapiens, UniProt Q00056 201-287, W262R), sequence (Q00056 201-287 W262R): as the sequence (Q00056 201-287 W262F) above, with F62R counted along it
MSX2 (Homo sapiens, UniProt P35548 130-214), sequence (P35548 130-214): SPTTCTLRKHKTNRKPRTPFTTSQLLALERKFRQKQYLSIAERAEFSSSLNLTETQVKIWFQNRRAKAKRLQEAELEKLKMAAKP
MSX2 (Homo sapiens, UniProt P35548 130-214, R199I), sequence (P35548 130-214 R199I): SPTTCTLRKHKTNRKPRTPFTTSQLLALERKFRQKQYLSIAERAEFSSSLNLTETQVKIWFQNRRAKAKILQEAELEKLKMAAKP
ALX3 (Homo sapiens, UniProt O95076 139-225, N203S), sequence (O95076 139-225 N203S): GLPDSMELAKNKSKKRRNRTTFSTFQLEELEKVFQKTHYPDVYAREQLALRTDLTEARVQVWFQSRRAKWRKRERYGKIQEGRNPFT
HOXA4 (Homo sapiens, UniProt Q00056 201-287), sequence (Q00056 201-287): as the sequence (Q00056 201-287 W262F) above, with F62W counted along it
ALX3 (Homo sapiens, UniProt O95076 139-225, L168Q), sequence (O95076 139-225 L168Q): as the sequence (O95076 139-225 N203S) above, with L30Q, S65N counted along it
HOXB9, sequence (P17482 171-250 T197M): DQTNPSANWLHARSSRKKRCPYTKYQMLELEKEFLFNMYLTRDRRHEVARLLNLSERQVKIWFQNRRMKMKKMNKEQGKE
PRRX1 (Homo sapiens, UniProt P54821 80-166, F113S), sequence (P54821 80-166 F113S): as the sequence (P54821 80-166) above, with F34S counted along it
PROP1 (Homo sapiens, UniProt O75360 56-141, R99H), sequence (O75360 56-141 R99H): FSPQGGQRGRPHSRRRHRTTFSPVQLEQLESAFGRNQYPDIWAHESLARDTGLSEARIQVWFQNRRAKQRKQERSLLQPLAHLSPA
VAX1, sequence (Q5SQQ9 86-172 T142I): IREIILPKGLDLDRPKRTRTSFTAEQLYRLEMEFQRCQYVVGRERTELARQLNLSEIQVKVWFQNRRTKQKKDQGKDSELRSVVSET
ALX3 (Homo sapiens, UniProt O95076 139-225, N203Q), sequence (O95076 139-225 N203Q): as the sequence (O95076 139-225 N203S) above, with S65Q counted along it
HOXA2 (Homo sapiens, UniProt O43364 129-215, Y150S), sequence (O43364 129-215 Y150S): as the sequence (O43364 129-215) above, with Y22S counted along it
PROP1 (Homo sapiens, UniProt O75360 56-141), sequence (O75360 56-141): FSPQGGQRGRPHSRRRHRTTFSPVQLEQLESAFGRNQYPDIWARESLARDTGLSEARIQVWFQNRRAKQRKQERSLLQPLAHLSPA
PROP1 (Homo sapiens, UniProt O75360 56-141, F88S), sequence (O75360 56-141 F88S): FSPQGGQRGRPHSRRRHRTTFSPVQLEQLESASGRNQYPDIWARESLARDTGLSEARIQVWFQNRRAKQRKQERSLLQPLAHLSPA
ALX1 (Homo sapiens, UniProt Q15699 118-204, L144R), sequence (Q15699 118-204 L144R): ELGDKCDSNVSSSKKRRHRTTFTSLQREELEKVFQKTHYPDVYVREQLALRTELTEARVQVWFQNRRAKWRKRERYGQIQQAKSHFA
HOXA2 (Homo sapiens, UniProt O43364 129-215, R185T), sequence (O43364 129-215 R185T): as the sequence (O43364 129-215) above, with R57T counted along it
HOXD13 (Homo sapiens, UniProt P35453 263-343, T313R), sequence (P35453 263-343 T313R): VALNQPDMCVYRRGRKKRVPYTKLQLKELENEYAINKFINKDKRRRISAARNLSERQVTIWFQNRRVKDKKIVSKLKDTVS
ALX1 (Homo sapiens, UniProt Q15699 118-204, L144V), sequence (Q15699 118-204 L144V): as the sequence (Q15699 118-204 L144R) above, with R27V counted along it
HOXD13 (Homo sapiens, UniProt P35453 263-343, T313A), sequence (P35453 263-343 T313A): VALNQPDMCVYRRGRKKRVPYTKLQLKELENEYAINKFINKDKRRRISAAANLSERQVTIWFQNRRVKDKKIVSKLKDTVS
ALX3 (Homo sapiens, UniProt O95076 139-225, L168V), sequence (O95076 139-225 L168V): as the sequence (O95076 139-225 N203S) above, with L30V, S65N counted along it
HOXA2 (Homo sapiens, UniProt O43364 129-215, R185K), sequence (O43364 129-215 R185K): as the sequence (O43364 129-215) above, with R57K counted along it
ALX3 (Homo sapiens, UniProt O95076 139-225), sequence (O95076 139-225): as the sequence (O95076 139-225 N203S) above, with S65N counted along it
ALX4 (Homo sapiens, UniProt Q9H161 200-286), sequence (Q9H161 200-286): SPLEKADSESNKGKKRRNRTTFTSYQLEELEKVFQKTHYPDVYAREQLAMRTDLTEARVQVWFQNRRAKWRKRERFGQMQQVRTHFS
HOXA7 (Homo sapiens, UniProt P31268 116-202), sequence (P31268 116-202): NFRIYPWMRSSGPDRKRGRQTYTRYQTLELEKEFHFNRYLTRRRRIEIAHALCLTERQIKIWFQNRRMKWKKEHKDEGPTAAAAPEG
HOXC9, sequence (P31274 178-260 R222W): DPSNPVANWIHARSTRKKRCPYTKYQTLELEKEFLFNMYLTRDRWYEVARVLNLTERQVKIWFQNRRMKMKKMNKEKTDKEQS
HOXA7 (Homo sapiens, UniProt P31268 116-202, W177C), sequence (P31268 116-202 W177C): as the sequence (P31268 116-202) above, with W62C counted along it
ALX1 (Homo sapiens, UniProt Q15699 118-204), sequence (Q15699 118-204): as the sequence (Q15699 118-204 L144R) above, with R27L counted along it
HOXD13 (Homo sapiens, UniProt P35453 263-343), sequence (P35453 263-343): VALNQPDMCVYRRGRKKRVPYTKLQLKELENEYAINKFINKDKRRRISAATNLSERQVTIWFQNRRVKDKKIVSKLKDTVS
ALX4 (Homo sapiens, UniProt Q9H161 200-286, Q225E), sequence (Q9H161 200-286 Q225E): as the sequence (Q9H161 200-286) above, with Q26E counted along it

## GCCCCCCA
HESX1 [1]
  binding signal: 6.24 upbm affinity estimate (log intensity, higher = more binding, comparable within an allelic series)
HOXA4 [2]
  binding signal: 9.56 upbm affinity estimate (log intensity, higher = more binding, comparable within an allelic series)
HOXB6 [3]
  binding signal: 8.7 upbm affinity estimate (log intensity, higher = more binding, comparable within an allelic series)
HESX1 [4]
  binding signal: 6.28 upbm affinity estimate (log intensity, higher = more binding, comparable within an allelic series)
HOXA4 [5]
  binding signal: 9.68 upbm affinity estimate (log intensity, higher = more binding, comparable within an allelic series)
HOXD13 [6]
  binding signal: 9.1 upbm affinity estimate (log intensity, higher = more binding, comparable within an allelic series)
HOXD13 [7]
  binding signal: 9.22 upbm affinity estimate (log intensity, higher = more binding, comparable within an allelic series)
HOXA4 [8]
  binding signal: 9.71 upbm affinity estimate (log intensity, higher = more binding, comparable within an allelic series)
HESX1 [9]
  binding signal: 6.41 upbm affinity estimate (log intensity, higher = more binding, comparable within an allelic series)
HESX1 [10]
  binding signal: 6.34 upbm affinity estimate (log intensity, higher = more binding, comparable within an allelic series)
HOXD13 [11]
  binding signal: 9.24 upbm affinity estimate (log intensity, higher = more binding, comparable within an allelic series)
HESX1 [12]
  binding signal: 6.4 upbm affinity estimate (log intensity, higher = more binding, comparable within an allelic series)
HOXA4 [13]
  binding signal: 9.58 upbm affinity estimate (log intensity, higher = more binding, comparable within an allelic series)
HOXB6 [14]
  binding signal: 8.91 upbm affinity estimate (log intensity, higher = more binding, comparable within an allelic series)

## ACAATTAT
HESX1 [1]
  binding signal: 11.8 upbm affinity estimate (log intensity, higher = more binding, comparable within an allelic series)
HOXB9
  binding signal: 9.96 upbm affinity estimate (log intensity, higher = more binding, comparable within an allelic series)
PRRX1 [15]
  binding signal: 11.2 upbm affinity estimate (log intensity, higher = more binding, comparable within an allelic series)
HOXB6 [3]
  binding signal: 9.99 upbm affinity estimate (log intensity, higher = more binding, comparable within an allelic series)
HESX1 [4]
  binding signal: 12.1 upbm affinity estimate (log intensity, higher = more binding, comparable within an allelic series)
MSX2 [16]
  binding signal: 12.6 upbm affinity estimate (log intensity, higher = more binding, comparable within an allelic series)
PAX4 [17]
  binding signal: 10.6 upbm affinity estimate (log intensity, higher = more binding, comparable within an allelic series)
MSX2 [18]
  binding signal: 13.8 upbm affinity estimate (log intensity, higher = more binding, comparable within an allelic series)
HESX1 [9]
  binding signal: 8.44 upbm affinity estimate (log intensity, higher = more binding, comparable within an allelic series)
PROP1 [19]
  binding signal: 10.8 upbm affinity estimate (log intensity, higher = more binding, comparable within an allelic series)
ALX3 [20]
  binding signal: 10.2 upbm affinity estimate (log intensity, higher = more binding, comparable within an allelic series)
HESX1 [10]
  binding signal: 10.3 upbm affinity estimate (log intensity, higher = more binding, comparable within an allelic series)
MSX2 [21]
  binding signal: 13.4 upbm affinity estimate (log intensity, higher = more binding, comparable within an allelic series)
HESX1 [12]
  binding signal: 7.61 upbm affinity estimate (log intensity, higher = more binding, comparable within an allelic series)
ALX3 [22]
  binding signal: 8.71 upbm affinity estimate (log intensity, higher = more binding, comparable within an allelic series)
PRRX1 [23]
  binding signal: 13.2 upbm affinity estimate (log intensity, higher = more binding, comparable within an allelic series)

## AATTATTA
HESX1 [1]
  binding signal: 11.5 upbm affinity estimate (log intensity, higher = more binding, comparable within an allelic series)
HOXB9
  binding signal: 10.1 upbm affinity estimate (log intensity, higher = more binding, comparable within an allelic series)
HOXA7 [24]
  binding signal: 11.3 upbm affinity estimate (log intensity, higher = more binding, comparable within an allelic series)
ALX4 [25]
  binding signal: 13.5 upbm affinity estimate (log intensity, higher = more binding, comparable within an allelic series)
PRRX1 [15]
  binding signal: 11.3 upbm affinity estimate (log intensity, higher = more binding, comparable within an allelic series)
HOXB6 [3]
  binding signal: 10.1 upbm affinity estimate (log intensity, higher = more binding, comparable within an allelic series)
ALX4 [26]
  binding signal: 12.8 upbm affinity estimate (log intensity, higher = more binding, comparable within an allelic series)
HESX1 [4]
  binding signal: 11.7 upbm affinity estimate (log intensity, higher = more binding, comparable within an allelic series)
HOXA4 [5]
  binding signal: 12 upbm affinity estimate (log intensity, higher = more binding, comparable within an allelic series)
MSX2 [16]
  binding signal: 12.3 upbm affinity estimate (log intensity, higher = more binding, comparable within an allelic series)
ALX1 [27]
  binding signal: 11.4 upbm affinity estimate (log intensity, higher = more binding, comparable within an allelic series)
ALX3 [28]
  binding signal: 8.58 upbm affinity estimate (log intensity, higher = more binding, comparable within an allelic series)
ALX1 [29]
  binding signal: 11.2 upbm affinity estimate (log intensity, higher = more binding, comparable within an allelic series)
MSX2 [18]
  binding signal: 13.4 upbm affinity estimate (log intensity, higher = more binding, comparable within an allelic series)
ALX3 [30]
  binding signal: 12.3 upbm affinity estimate (log intensity, higher = more binding, comparable within an allelic series)
PAX4 [31]
  binding signal: 10.9 upbm affinity estimate (log intensity, higher = more binding, comparable within an allelic series)
PROP1 [32]
  binding signal: 11 upbm affinity estimate (log intensity, higher = more binding, comparable within an allelic series)
HESX1 [9]
  binding signal: 8.87 upbm affinity estimate (log intensity, higher = more binding, comparable within an allelic series)
PROP1 [19]
  binding signal: 10.8 upbm affinity estimate (log intensity, higher = more binding, comparable within an allelic series)
ALX3 [20]
  binding signal: 10.4 upbm affinity estimate (log intensity, higher = more binding, comparable within an allelic series)
HESX1 [10]
  binding signal: 10.3 upbm affinity estimate (log intensity, higher = more binding, comparable within an allelic series)
HOXC9
  binding signal: 11.1 upbm affinity estimate (log intensity, higher = more binding, comparable within an allelic series)
ALX3 [33]
  binding signal: 9.98 upbm affinity estimate (log intensity, higher = more binding, comparable within an allelic series)
PROP1 [34]
  binding signal: 7.79 upbm affinity estimate (log intensity, higher = more binding, comparable within an allelic series)
MSX2 [21]
  binding signal: 13.1 upbm affinity estimate (log intensity, higher = more binding, comparable within an allelic series)
HESX1 [12]
  binding signal: 8 upbm affinity estimate (log intensity, higher = more binding, comparable within an allelic series)
VAX1
  binding signal: 12.3 upbm affinity estimate (log intensity, higher = more binding, comparable within an allelic series)
PAX4 [35]
  binding signal: 11 upbm affinity estimate (log intensity, higher = more binding, comparable within an allelic series)
HOXA7 [36]
  binding signal: 8.91 upbm affinity estimate (log intensity, higher = more binding, comparable within an allelic series)
ALX1 [37]
  binding signal: 12 upbm affinity estimate (log intensity, higher = more binding, comparable within an allelic series)
HOXA4 [13]
  binding signal: 11.5 upbm affinity estimate (log intensity, higher = more binding, comparable within an allelic series)
ALX3 [22]
  binding signal: 8.68 upbm affinity estimate (log intensity, higher = more binding, comparable within an allelic series)
PRRX1 [23]
  binding signal: 13.4 upbm affinity estimate (log intensity, higher = more binding, comparable within an allelic series)
HOXB6 [14]
  binding signal: 11.8 upbm affinity estimate (log intensity, higher = more binding, comparable within an allelic series)

## TCCCCCCA
HESX1 [1]
  binding signal: 6.55 upbm affinity estimate (log intensity, higher = more binding, comparable within an allelic series)
HOXA4 [2]
  binding signal: 9.6 upbm affinity estimate (log intensity, higher = more binding, comparable within an allelic series)
HESX1 [4]
  binding signal: 6.5 upbm affinity estimate (log intensity, higher = more binding, comparable within an allelic series)
HOXA2 [38]
  binding signal: 7.32 upbm affinity estimate (log intensity, higher = more binding, comparable within an allelic series)
HOXA4 [5]
  binding signal: 9.7 upbm affinity estimate (log intensity, higher = more binding, comparable within an allelic series)
HOXA2 [39]
  binding signal: 10.4 upbm affinity estimate (log intensity, higher = more binding, comparable within an allelic series)
HOXA4 [8]
  binding signal: 9.81 upbm affinity estimate (log intensity, higher = more binding, comparable within an allelic series)
HESX1 [9]
  binding signal: 6.55 upbm affinity estimate (log intensity, higher = more binding, comparable within an allelic series)
HESX1 [10]
  binding signal: 6.52 upbm affinity estimate (log intensity, higher = more binding, comparable within an allelic series)
HESX1 [12]
  binding signal: 6.55 upbm affinity estimate (log intensity, higher = more binding, comparable within an allelic series)
HOXA2 [40]
  binding signal: 10.2 upbm affinity estimate (log intensity, higher = more binding, comparable within an allelic series)
HOXA4 [13]
  binding signal: 9.56 upbm affinity estimate (log intensity, higher = more binding, comparable within an allelic series)
HOXA2 [41]
  binding signal: 7.41 upbm affinity estimate (log intensity, higher = more binding, comparable within an allelic series)
